# Compound activity from PubChem BioAssay.
# Hits are enriched below; roughly 6% of the tested compounds scored in any of these assays.
# DRD3 antagonist: D3 dopamine receptor (human) antagonism; AID 652054; D3R cells, DiscoveRx beta-arrestin luminescence, antagonist mode; hits give low values; max response, negative = inhibition, %; P35462; hit rate 2.5% among 360,000; in the data active = max response below about -50%; inconclusive = no clear call, values can overlap the other calls; also: % is scaled to controls: 0 for no effect and ±100 for the full control effect
#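 Cells plated overnight at 1500 cells/well, then exposed to library compounds with dopamine controls for 90 minutes at 37 degrees C. DiscoveRx reagent added for 30–60 minutes at room temperature; luminescence read, quantitative HTS format.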
# D1 potentiator: human D1 dopamine receptor positive modulation; potentiation, % at 10 µM; HEK293 TREx D1 cells, calcium flux, dopamine EC20 potentiation; hit rate 0.036% among 360,000; in the data active = potentiation above about 30%; also: 0% is about no effect
# Target sequence (P21728 whole entry, looked up): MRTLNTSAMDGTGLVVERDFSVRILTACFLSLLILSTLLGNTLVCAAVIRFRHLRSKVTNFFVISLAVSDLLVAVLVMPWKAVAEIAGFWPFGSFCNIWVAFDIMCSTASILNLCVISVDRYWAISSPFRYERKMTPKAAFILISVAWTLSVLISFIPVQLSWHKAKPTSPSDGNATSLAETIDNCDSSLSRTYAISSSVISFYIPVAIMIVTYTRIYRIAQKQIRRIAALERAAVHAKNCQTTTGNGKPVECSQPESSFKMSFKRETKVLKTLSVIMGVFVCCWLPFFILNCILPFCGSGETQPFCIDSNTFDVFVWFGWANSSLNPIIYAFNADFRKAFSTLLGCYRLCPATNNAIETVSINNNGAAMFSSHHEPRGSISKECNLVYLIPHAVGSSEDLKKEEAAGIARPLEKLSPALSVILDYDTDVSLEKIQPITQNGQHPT
# D1 antagonist: blocks dopamine activation of the human D1 receptor; HEK293 TREx D1 cells, calcium flux, dopamine EC80; hits give low values; AID 504652; P21728; activity change, negative = inhibition, % at 10 µM; hit rate 3.2% among 360,000; in the data active = activity change below about -30%; also: % is scaled to controls: 0 for no effect and ±100 for the full control effect
#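 Cells carrying a force-coupled, tetracycline-inducible human D1 receptor report calcium flux. Each well gets a 10 s baseline, compound with 180 s monitoring, then an EC80 dopamine stimulus with a second 180 s kinetic read.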
# DRD3 agonist: agonists of human D3 dopamine receptor; P35462; D3R DiscoveRx beta-arrestin cells, luminescence, 90 min; max activation, %; hit rate 0.58% among 410,000; in the data active = max activation above about 30%; also: 0% is about no effect
#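 Agonist-mode cell screen: cells plated at 1500/well and incubated overnight at 37 °C, then exposed to library compounds for 90 min at 37 °C. Detection reagent was added for 30–60 min at room temperature, and luminescence was read.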
# D1 agonist: activates the human D1 dopamine receptor. P21728. HEK293 T-REx D1 cells, calcium flux, agonist mode. activation, % at 2 µM. hit rate 1% among 360,000. AID 504660; in the data active = activation above about 30%; also: 0% is about no effect
#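 Agonism was scored from calcium flux recorded over 180 s (1 read/s) after pintool compound addition, following a 10-cycle baseline. Cells were inducible force-coupled HEK293 TREx D1, plated overnight at 30 C and loaded with no-wash calcium dye.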
# Active calls of the source: *; u = inconclusive; x = not tested or not shown.
SMILES,DRD3 antagonist,D1 potentiator,D1 antagonist,DRD3 agonist,D1 agonist
COc1ccc(CN2CCN(Cc3ccccc3OC)CC2)cc1,u,-8,-6,-20,3
CCCc1ccc(OCC(=O)Nc2ccc(Cl)cc2C(=O)c2ccccc2)cc1,x,5,-4,9,2
CCOCCOC(C)=O,x,x,x,13,x
CCC(C)N1CCN(C(=O)Cc2ccccc2)CC1 (stereo not drawn),-65*,-3,2,-19,0
c1ccc2c(CN3CCOCC3)c[nH]c2c1,-22,-11,8,-3,4
c1ccc2c(CCNCc3ccc4c(c3)OCO4)c[nH]c2c1,-68*,-2,-43*,-2,99*
C=CC[C@]1(O)CC[C@H]2[C@@H]3CCC4=CC(=O)CCC4=C3C=C[C@@]21C,x,x,x,18,x
FC(F)(F)c1ccc2c(c1)nnn2C1CCN(Cc2nnnn2Cc2ccccc2)CC1,u,-6,-42*,0,3
O=C(COc1ccc2ccccc2c1)N1CCN(C2CCN(Cc3ccccc3)CC2)CC1,-23,-12,-46*,-9,26
CC(=O)[C@H]1CC[C@H]2[C@@H]3CC[C@H]4C[C@](C)(O)CC[C@]4(C)[C@H]3CC[C@]12C,x,x,x,2,x
O=C1NCN(c2ccccc2)C12CCN(C(c1ccccc1OC(F)(F)F)c1nnnn1Cc1ccccc1)CC2 (stereo not drawn),92,x,x,30*,x
Oc1c(Br)cc(Br)cc1CN1CCN(Cc2ccccc2)CC1,u,-9,2,-3,0
CCOc1ccc(C2(C#N)CC[N+](C)(C)CC2)cc1,-51*,3,-15,-2,-1
CCC1(CC)C(=O)N(C)C(=O)NC1=NC,-7,6,-35*,-6,0
CCN(CC)c1ccc(N=Cc2c(O)n(-c3ccc(Cl)cc3)c(=O)[nH]c2=O)cc1,6,-6,-38*,1,6
CCCCCn1c(N)c(C(=O)NCc2cccs2)c2nc3ccccc3nc21,12,1,-3,16,0
C[N+](C)(C)CCOC(=O)CBr,-6,-1,23,2,0
Cc1ccc(NC(=O)Cn2cc(C(=O)c3ccccc3)c3ccccc32)cc1,x,-8,-12,0,11
CCc1ccc(CN2CCN(Cc3ccc(SC)cc3)CC2)cc1,u,3,4,-19,9
O=C(c1ccc(-c2ccccc2)c(F)c1)C1CCCN(CCO)C1 (stereo not drawn),-3,-5,-29,-4,18
[H+].[H+].[Hg+2].[O-]B([O-])[O-].[c-]1ccccc1,x,x,x,-9,x
N#Cc1cc2c(nc1SCC(=O)Nc1ccc(F)c(Cl)c1)C1CCN2CC1,x,-1,5,1,1
CCCN(CC#CCOc1ccc(OC)cc1)CCC,-52*,-9,-7,-9,1
CN1CCN(c2nc(Cl)ncc2F)CC1,5,-11,-32*,-9,4
CCOC(=O)c1cccc(C2=C(CNC(=O)c3ccc([N+](=O)[O-])cc3)[C@H]3CC[C@@H](C2)N3Cc2ccccc2)c1,-98*,x,x,-17,x
SMILES,DRD3 antagonist,D1 potentiator,D1 antagonist,DRD3 agonist,D1 agonist
CC1CCCC(C)N1/N=C/c1c[nH]c2ccc(Br)cc12 (stereo not drawn),-76*,-9,-6,-14,10
CCOC(=O)C(NC(=O)CC)(Nc1ccc(C(O)(C(=O)OCC)C(F)(F)F)cc1C)C(F)(F)F (stereo not drawn),4,-7,-1,0,4
CC1CN(CCc2ccccc2)CC(C)O1 (stereo not drawn),11,-4,0,-7,1
CN1CCC(c2c[nH]c3ccccc23)C1 (stereo not drawn),-100*,-5,-32*,-2,6
Cc1cccc(Cc2cnc[nH]2)c1C,x,x,x,5,x
CC1=CC(=O)OC2CC3OC4C[C@@H](C)C5OC6CC7O[C@]8(C)C/C=C\C9OC%10CC%11OC(CC(C)CO)CC(O)[C@]%11(C)OC%10CC9OC8C[C@]7(C)O[C@]6(C)CCC5OC4C[C@]3(C)OC12 (stereo partly drawn),60,-2,-4,46*,-3
C[C@]12CCC3[C@@H](CC[C@H]4C[C@@H](O)CC[C@]34C)C1CCC2=O (stereo partly drawn),9,-1,-35*,12,2
Cc1ccccc1C(=O)N1Cc2cnnn2-c2ccccc2C1C#N (stereo not drawn),0,x,x,9,x
CC(C)NCC(O)c1ccccc1Cl (stereo not drawn),x,x,x,5,x
COc1cc(OC)c(OC)cc1CNCCc1cccc(F)c1,-9,8,1,-2,8
NCCc1c[nH]c2ccccc12,u,0,3,-38,-1
O=c1[nH]c(=S)n(-c2ccc(Br)cc2)c(O)c1C=Nc1ccc(N2CCOCC2)cc1,-21,5,1,7,28
Cc1ncc(CN2CCCC(C(=O)c3cccc(Cl)c3)C2)s1 (stereo not drawn),-7,2,17,-6,1
O=C1C[C@@H]2OCC=C3CN4CC[C@]56c7ccccc7N1[C@H]5[C@H]2[C@H]3C[C@H]46,x,x,x,-12,x
O=C(NC(=O)c1c(F)cccc1F)Nc1cc(Cl)c(OC(F)(F)C(F)C(F)(F)F)cc1Cl (stereo not drawn),x,x,x,7,x
FCCN(CCF)c1cccc(Cl)c1,2,4,-34*,1,0
O=c1[nH]c(=S)n(-c2ccccc2)c(O)c1C=NCc1ccccn1,-13,-1,-44*,9,3
COC(=O)C1=C(c2cccc(OCc3ccccc3)c2)C[C@@H]2CC[C@H]1N2C(=O)NC1CCN(Cc2ccccc2)CC1,-120*,-3,1,-49,1
CN1CC(C(=O)c2cccs2)C(c2ccc(Cl)cc2)C1 (stereo not drawn),-75*,-7,-17,-25,8
O=c1n(Cl)c(=O)n(Cl)c(=O)n1Cl,x,x,x,-4,x
O=C1NC(=O)N(c2cccc(Cl)c2)C(=O)/C1=C\c1ccc(Sc2nc3ccccc3[nH]2)o1,-18,2,-5,-14,63*
O=C1NC(=O)C(=Cc2ccc(OCC(=O)N3CCOCC3)cc2)C(=O)N1,-23,0,-37*,-22,3
Oc1cc2c(cc1O)[C@H]1c3ccccc3CN[C@@H]1CC2,x,-3,-87*,x,67*
Fc1cccc(CN2CCN(c3ccc(Cl)cc3)CC2)c1,-72*,-2,-9,1,1
C=CCC1=C(C)C(OC(=O)C2C(C=C(C)C)C2(C)C)CC1=O (stereo not drawn),x,x,x,-11,x
SMILES,DRD3 antagonist,D1 potentiator,D1 antagonist,DRD3 agonist,D1 agonist
c1ccc2c(N3CCNCC3)nsc2c1,-70*,-5,-21,-11,3
CC1(C)S[C@@H]2[C@H](N)C(=O)N2[C@H]1C(=O)O,x,x,x,4,x
CCCCN(Cc1ccccc1)C1CCN(CCc2ccccc2)CC1,u,-13,6,-25,2
N#CC(C#N)=Cc1ccc(N2CCCC2)cc1,-19,-11,-27,-14,37*
COc1ccc(-c2nc(CN3C(=O)CN=C(c4ccccc4)c4ccccc43)c(C)o2)cc1OC,x,-4,-31*,10,4
COc1ccc(CN2C(=O)NC(=O)/C(=C/c3ccc(OC)c(OC)c3OC)C2=O)cc1,5,-2,-35*,4,7
COc1ccc(OCC(=O)N2CCN(Cc3ccc4c(c3)OCO4)CC2)cc1,1,-2,-16,-5,1
